According to PubChem BioAssay (NCI):
This is part of a sample that, as a whole, favours compounds with a hit. Of some 79,000 tested, about 15% had one in any assay. Values without a mark were called inactive. The source made the active and inactive calls. Cut-off read from the data, not from the text of the source: active = growth inhibition above about 70%; inactive = the rest.

Columns and labels:
[1] = NCI Yeast Anticancer Drug Screen. Data for the rad52 strain (AID 147);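 note: 0% = growth of vehicle-treated control cultures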; details: S. cerevisiae rad52 mutant growth inhibition, stronger effect = higher value
Outline: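 Vehicle-treated cultures served as the reference for growth inhibition of compound-exposed yeast bearing a DNA repair mutation.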

[2] = NCI Yeast Anticancer Drug Screen. Data for the wt1 strain (AID 149);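 note: 0% = growth of vehicle-treated wt1 cultures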; details: S. cerevisiae wt1 strain (SPY 50644) growth inhibition, stronger effect = higher value
Outline: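 Readout: yeast growth inhibition, normalised to vehicle controls, in the wt1 strain exposed to test compounds.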

[3] = NCI Yeast Anticancer Drug Screen. Data for the rad50EPP+ strain (AID 151);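 note: 0% = growth of vehicle-treated control cultures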; details: S. cerevisiae rad50 mutant strain, stronger effect = higher value
Outline: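 In this screen, rad50EPP+ yeast were exposed to compounds. Growth inhibition was scored against vehicle-treated controls.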

[4] = NCI Yeast Anticancer Drug Screen. Data for the mgt1 strain (AID 153); details: S. cerevisiae mgt1 mutant growth inhibition, stronger effect = higher value
Outline: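 mgt1 strain exposed; growth vs vehicle control recorded as inhibition.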

[5] = NCI Yeast Anticancer Drug Screen. Data for the rad50 strain (AID 155);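 note: 0% = growth of vehicle-only cultures of the same strain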; details: S. cerevisiae rad50 strain growth inhibition, stronger effect = higher value
Outline: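 Compounds were tested on a yeast strain with an engineered DNA damage repair alteration; the reported value is growth inhibition normalised to vehicle treatment.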

[6] = NCI Yeast Anticancer Drug Screen. Data for the mec2-1 strain (AID 157); details: S. cerevisiae mec2-1 strain, stronger effect = higher value
Outline: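 Vehicle-treated cultures served as reference for growth inhibition of compound-exposed mec2-1 yeast.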

[7] = NCI Yeast Anticancer Drug Screen. Data for the rad14 strain (AID 159);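 note: 0% = growth of vehicle-treated control cultures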; details: S. cerevisiae rad14 strain growth inhibition, stronger effect = higher value
Outline: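 Compound-treated yeast with a defined DNA-repair lesion; growth inhibition normalised to vehicle-treated cultures.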

[8] = NCI Yeast Anticancer Drug Screen. Data for the sgs1 mgt1 strain (AID 161);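 note: 0% = growth of cultures given vehicle only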; details: S. cerevisiae sgs1 mgt1 strain, stronger effect = higher value
Outline: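 Mutant yeast exposed to compound; growth scored against vehicle-only wells.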

[9] = NCI Yeast Anticancer Drug Screen. Data for the CLN2oe strain (AID 163);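 note: 0% = growth of vehicle-only control cultures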; details: S. cerevisiae CLN2oe strain, stronger effect = higher value
Outline: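 Inhibition relative to vehicle-treated yeast is reported. Cells: strain with genetic alteration in cell-cycle control, grown with compound.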

[10] = NCI Yeast Anticancer Drug Screen. Data for the cln2 rad14 strain (AID 165);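 note: 0% = growth equal to vehicle treated cultures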; details: S. cerevisiae cln2 rad14 strain, stronger effect = higher value
Outline: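 Each compound was tested on cln2 rad14 yeast. Inhibition of growth was calculated against vehicle-exposed controls.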

[11] = NCI Yeast Anticancer Drug Screen. Data for the bub3 strain (AID 167); details: S. cerevisiae bub3 mutant strain, stronger effect = higher value
Outline: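 Growth of a checkpoint-deficient yeast mutant is measured after compound exposure. Values represent inhibition relative to vehicle.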

[12] = NCI Yeast Anticancer Drug Screen. Data for the wt2 strain (AID 169);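 note: 0% = growth of vehicle-treated yeast cultures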; details: S. cerevisiae wt2 strain growth inhibition, stronger effect = higher value
Outline: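 Inhibition of yeast growth was determined after compound treatment, normalised to controls receiving only vehicle.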

[13] = NCI Yeast Anticancer Drug Screen. Data for the mlh1 strain (AID 171);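 note: 0% = growth of vehicle-treated control cultures of the same strain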; details: S. cerevisiae mlh1 strain growth inhibition, stronger effect = higher value
Outline: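 Vehicle-normalised growth inhibition of a repair- or checkpoint-altered yeast strain following compound treatment.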

[14] = NCI Yeast Anticancer Drug Screen. Data for the sgs1 strain (AID 173);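 note: 0% = growth of vehicle-only control cultures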; details: S. cerevisiae sgs1 mutant, stronger effect = higher value
Outline: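 Screen format: yeast with repair or checkpoint alterations, compound exposure, growth read relative to vehicle.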

[15] = NCI Yeast Anticancer Drug Screen. Data for the mlh1 rad18 strain (AID 175); details: S. cerevisiae mlh1 rad18 strain growth inhibition, stronger effect = higher value
Outline: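 Vehicle-treated cultures served as the reference for growth inhibition in a yeast strain carrying DNA damage repair alterations exposed to each compound.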

[16] = NCI Yeast Anticancer Drug Screen. Data for the rad18 strain (AID 177); details: S. cerevisiae rad18 mutant growth inhibition, stronger effect = higher value
Outline: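 Test articles were incubated with altered yeast defective in DNA damage repair. Results are given as inhibition of growth versus vehicle.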

[17] = at 5.0 µM (retest, dose inferred, filed as 0.5)
[18] = at 50.0 µM (retest, dose inferred, filed as 5.0)

## C[CH2][Sn]([CH2]C)([O]S(C)(=O)=O)[O]S(C)(=O)=O
[1]; at 1.2 µM
  growth inhibition: -24%
[1]; at 3.7 µM
  growth inhibition: -17%
[1]; at 11.0 µM
  growth inhibition: -24%
[1]; at 33.0 µM
  growth inhibition: -10%
[1]; at 100.0 µM
  growth inhibition: 11%
[2]; at 1.2 µM
  growth inhibition: -27%
[2]; at 3.7 µM
  growth inhibition: -9%
[2]; at 11.0 µM
  growth inhibition: -15%
[2]; at 33.0 µM
  growth inhibition: -12%
[2]; at 100.0 µM
  growth inhibition: -2%
[3]; at 1.2 µM
  growth inhibition: -28%
[3]; at 3.7 µM
  growth inhibition: -30%
[3]; at 11.0 µM
  growth inhibition: -25%
[3]; at 33.0 µM
  growth inhibition: -14%
[3]; at 100.0 µM
  growth inhibition: -19%
[4]; at 1.2 µM
  growth inhibition: 0%
[4]; at 3.7 µM
  growth inhibition: 0%
[4]; at 11.0 µM
  growth inhibition: -11%
[4]; at 33.0 µM
  growth inhibition: -7%
[4]; at 100.0 µM
  growth inhibition: 37%
[5]; at 1.2 µM
  growth inhibition: -21%
[5]; at 3.7 µM
  growth inhibition: -6%
[5]; [17]
  growth inhibition: 18%
[5]; at 11.0 µM
  growth inhibition: -15%
[5]; at 33.0 µM
  growth inhibition: -20%
[5]; [18]
  growth inhibition: 57%
[5]; at 50.0 µM
  growth inhibition: 76.2% (active)
[5]; at 100.0 µM
  growth inhibition: 6%
[6]; at 1.2 µM
  growth inhibition: -15%
[6]; at 3.7 µM
  growth inhibition: -4%
[6]; [17]
  growth inhibition: 13%
[6]; at 11.0 µM
  growth inhibition: -9%
[6]; at 33.0 µM
  growth inhibition: -4%
[6]; [18]
  growth inhibition: 58%
[6]; at 50.0 µM
  growth inhibition: 85.3% (active)
[6]; at 100.0 µM
  growth inhibition: 16%
[7]; at 1.2 µM
  growth inhibition: -21%
[7]; at 3.7 µM
  growth inhibition: -18%
[7]; at 11.0 µM
  growth inhibition: -17%
[7]; at 33.0 µM
  growth inhibition: -10%
[7]; at 100.0 µM
  growth inhibition: -9%
[8]; [17]
  growth inhibition: 14%
[8]; [18]
  growth inhibition: 58%
[8]; at 50.0 µM
  growth inhibition: 50%
[9]; at 1.2 µM
  growth inhibition: -78%
[9]; at 3.7 µM
  growth inhibition: -94%
[9]; at 11.0 µM
  growth inhibition: -65%
[9]; at 33.0 µM
  growth inhibition: -103%
[9]; at 100.0 µM
  growth inhibition: -62%
[10]; [17]
  growth inhibition: 6%
[10]; [18]
  growth inhibition: 18%
[10]; at 50.0 µM
  growth inhibition: 46.2%
[11]; at 1.2 µM
  growth inhibition: -28%
[11]; at 3.7 µM
  growth inhibition: -25%
[11]; [17]
  growth inhibition: 36%
[11]; at 11.0 µM
  growth inhibition: -17%
[11]; at 33.0 µM
  growth inhibition: -27%
[11]; [18]
  growth inhibition: 50%
[11]; at 50.0 µM
  growth inhibition: 45.5%
[11]; at 100.0 µM
  growth inhibition: 24%
[12]; at 1.2 µM
  growth inhibition: -56%
[12]; at 3.7 µM
  growth inhibition: -44%
[12]; at 11.0 µM
  growth inhibition: -46%
[12]; at 33.0 µM
  growth inhibition: 3%
[12]; at 100.0 µM
  growth inhibition: 55%
[13]; at 1.2 µM
  growth inhibition: -51%
[13]; at 3.7 µM
  growth inhibition: -29%
[13]; at 11.0 µM
  growth inhibition: -33%
[13]; at 33.0 µM
  growth inhibition: -37%
[13]; at 100.0 µM
  growth inhibition: 0%
[14]; at 1.2 µM
  growth inhibition: -27%
[14]; at 3.7 µM
  growth inhibition: -16%
[14]; at 11.0 µM
  growth inhibition: -22%
[14]; at 33.0 µM
  growth inhibition: -7%
[14]; at 100.0 µM
  growth inhibition: 15%
[15]; [17]
  growth inhibition: 33%
[15]; [18]
  growth inhibition: 80% (active)
[15]; at 50.0 µM
  growth inhibition: 56.6%
[16]; at 1.2 µM
  growth inhibition: -28%
[16]; at 3.7 µM
  growth inhibition: -19%
[16]; at 11.0 µM
  growth inhibition: -13%
[16]; at 33.0 µM
  growth inhibition: -15%
[16]; at 100.0 µM
  growth inhibition: 25%
